Compounds without any hit were thinned out: in the full panel of roughly 83,000, 20% have a hit.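 Note: values are percent growth. 100 is the growth of untreated cells, values between 100 and 0 indicate rising inhibition; between -100 and 0 indicates cell death.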 Values without a mark were called inactive. Calls of active or inactive are those of the source. Rule for the calls: active = growth percent below 10; inactive = the rest.

Holding throughout (assay): NCI-60 one-dose screen, 48 h (100 = growth as untreated, 0 = no growth, -100 = all killed)
Common to all, as to details: 10 µM unless noted

Test [1] relates to NCI-H23 lung.
The test system of test [2] is NCI-H226 lung.
Test [3] concerns NCI-H322M lung.
Test [4] concerns HOP-62 NSCLC.
Test [5] has as its system NCI-H460 lung.
In test [6] the test system is HOP-92 NSCLC.
Test [7] has as its system NCI-H522 lung.
The subject of test [8] is A549/ATCC NSCLC.
Test [9] deals with 786-0 renal.
Test [10] deals with COLO 205 colon.
In test [11] the test system is DU-145 prostate.
Test [12] concerns K-562 leukemia.
Test [13] deals with MALME-3M melanoma.
Test [14] has as its system MDA-MB-231 breast.
Test [15] relates to RXF 393 renal.
In test [16] the test system is SF-268 CNS.
Test [17] concerns SF-295 CNS.
Test [18] deals with SF-539 CNS.
For test [19], the system named is M14 melanoma.

Turning to `COC(=O)C1=C(C(=O)OC)C23C=C(C)C1C2=C(C)C1(CC1)[C@@](C)(O)C3=O` (stereo partly specified), the growth was -20.9% (active) in [1]; -34.8% (active) in test [2]; -9.66% (active) in test [3]; -21.7% (active) in test [4]; 0.847% (active) in test [5]; -19.3% (active) in test [6]. Besides, the growth in test [7] was -11% (active); in [8] it was 1.39% (active); in test [9], -20.6% (active); in [10], -51.9% (active); in [11] it was 2.57% (active); in test [12], 81%. Besides, the growth in [13] is -44.4% (active); in [14] it was 9.08% (active); in [15], -64.4% (active); in test [16], 7.19% (active); in test [17], -4% (active); in [18], -39.6% (active). Besides, the growth in test [19] is -43.1% (active).
Turning to `COC(=O)[C@]12CC[C@@H](C)[C@H](C)[C@@H]1C1=CC[C@@H]3[C@@]4(C)C(C#N)=CC(C)=C4CC[C@@]3(C)[C@]1(C)CC2`, the growth in [1] is 78.2%; in test [2], 82.7%; in test [3] it was 108%; in test [4] it was 113%; in [5] it was 89.3%; in [6], 91.7%. For the same compound, the growth is 78.1% in test [7]; 92.2% in test [8]; 93% in [9]; 86.1% in [10]; 99.3% in test [11]; 84.5% in [12]. Also, the growth is 87.5% in test [13]; 85.4% in test [14]; 85.3% in [16]; 85.4% in [17]; 91.8% in test [18]; 77.2% in test [19].
For `C[C@@H](C[C@H](CCO)c1cc(C(F)(F)F)cc(C(F)(F)F)c1)c1ccc2ccccc2c1`, the growth was 85.3% in test [1]; 91.1% in [2]; 99.1% in [3]; 85.6% in test [4]; 106% in test [5]; 96.5% in test [6]. In addition, the growth in [7] was 76.7%; in [8], 87.7%; in test [9] it was 87.5%; in test [10], 97%; in [11], 93.2%; in test [12], 33%. Also, the growth in [13] was 87.9%; in test [14] it was 93.6%; in test [16], 81.8%; in [17] it was 77.8%; in test [18], 94.2%; in test [19], 79.7%.
Regarding `O=C(Cn1c(=O)ccn(CCCCCCCCOc2ccc(Br)cc2)c1=O)Nc1ccc(Oc2ccc(Cl)cc2)cc1`, the growth is 47.8% in test [1]; 56.6% in [2]; 102% in test [3]; 67.1% in test [4]; 56.8% in [5]; 22.4% in test [6]. The growth was 44.6% in test [7]; 54.4% in test [8]; 65.7% in [9]; 76.7% in [10]; 73.7% in test [11]; 40.5% in test [12]. Besides, the growth in [13] was 69.8%; in [14] it was 66.6%; in test [15], 79.8%; in [16] it was 71.1%; in [17], 52.9%; in [18] it was 61.9%. The growth in test [19] is 70.1%.
Take `COc1ccc(C2CC(=O)c3c(O)c(OC)c(OC)c(OC)c3O2)cc1O` (stereo unspecified): the growth in [1] was 33.8%; in [2], 89.2%; in test [3], 44.3%; in test [4] it was 61.9%; in test [5], 3.01% (active); in [6], 79.5%. In addition, the growth is 13.1% in [7]; 28.7% in test [8]; 49% in [9]; 67.3% in test [10]; 18.2% in test [11]; 11.6% in test [12]. In addition, the growth in test [13] is 57.5%; in test [14], 17.1%; in test [16], 44.6%; in test [17], 6.54% (active); in [18], -13% (active); in [19] it was 7.68% (active).
On to `NC1=Nc2ccccc2N(O)N1`, for which the growth in test [1] was 102%; in test [2], 98.2%; in test [3], 96.8%; in [4] it was 80.9%; in [5], 110%; in test [6], 107%. Also, the growth in [7] is 71.7%; in test [8], 74.3%; in [9] it was 101%; in test [10], 105%; in [11], 113%; in [12], 96.7%. For the same compound, the growth was 97% in test [13]; 102% in [14]; 98.1% in [16]; 102% in [17]; 96.3% in test [18]; 103% in [19].
For `CCCCCCCC(=O)SCC/C=C/[C@@H]1CC(=O)NCc2cccc(n2)C2=N[C@@](C)(CS2)C(=O)N[C@@H](C(C)C)C(=O)O1`, the growth is 2.23% (active) in [1]; -9.02% (active) in [2]; -5.77% (active) in test [3]; -22.2% (active) in test [4]; 5.88% (active) in test [5]; -5.42% (active) in test [6]. Besides, the growth was -12.7% (active) in test [7]; 0.749% (active) in test [8]; 10.8% in test [9]; -61.8% (active) in test [10]; 12.3% in test [11]; 11.1% in test [12]. The growth was 22.7% in test [13]; 10.2% in [14]; 11.1% in [16]; -62.4% (active) in test [17]; 20% in [18]; 5.95% (active) in test [19].
For the compound `COc1ccc(CCCc2c3[n+](cc4c(OC)c(OC)ccc24)CCc2cc4c(cc2-3)OCO4)cc1`, the growth in test [1] was 47.4%; in test [2] it was 88.4%; in test [3] it was 96.1%; in test [4] it was 78.6%; in [5], 52.4%; in test [6], 77.8%. The growth in [7] is 38.7%; in test [8] it was 61.2%; in test [9] it was 92.2%; in [10], -11.2% (active); in test [11] it was 79.3%; in [12] it was 57.8%. Further, the growth in test [13] was 94.4%; in test [14], 84.6%; in test [16], 63%; in [17], 78.9%; in [18] it was 92.3%; in test [19], 85.1%.
